High-throughput results (PubChem)
A selection: hits, their analogues and other compounds. The true share with any hit is near 13%.
CHOP inhibitor = CHOP inhibition in unfolded protein response; 220,000 compounds, 3.8% hits; inhibition, % at 10 µM; CHO-K1 CHOP-promoter luciferase, tunicamycin-induced, 15-18 h;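 active means compounds that reduced the stress-induced luciferase reporter signal by more than about 70% of percent inhibition, limit read from the data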
WT yeast gro inh = growth inhibition of WT yeast, mitochondrial fusion screen; mitochondrial fusion phenotypic screen, WT strain; AID 1362; 190,000 compounds, 2.1% hits; inhibition, % at 10 µM; in the data active means inhibition above about 58%; tested in S. cerevisiae
Lmaj promast = inhibitors of Leishmania major promastigote growth | Leishmania major promastigotes, resazurin fluorescence viability | inhibition, % at 10 µM | 200,000 compounds, 9% hits; in the data active means inhibition above about 50%;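 further: promastigotes grown with compound for 44 hours at 28 °C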
RAM network inh = inhibitors of the yeast RAM network | S. cerevisiae dse1pr::URA3 reporter, 5-FOA growth OD615, 2 d; analog-sensitive cbk1-as2 kinase mutant strain | inhibition, % at 50 µM | 190,000 compounds, 1.8% hits | AID 868;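 active means inhibition above a set limit, 3 SD over mean compound inhibition, cut at about 8.4% in these data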;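 further: inhibition rescues growth on 5-FOA so higher OD means more RAM inhibition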
Each line names hits and unclear results; the compound was inactive in the other large screens.

Cc1nc(N2CCN(C)CC2)c2sc(=S)n(C)c2n1	CHOP inhibitor 74
COc1ccc(Nc2nc(N)c([N+](=O)[O-])c(NCc3ccccc3)n2)cc1	none (no result: WT yeast gro inh, Lmaj promast, RAM network inh)
Cc1ccc(-c2nnn(CC(=O)N(CC3CCCO3)C(C(=O)NC3CCCC3)c3ccc(O)cc3)n2)o1 (centres undefined)	none
Cc1cccc(NC(=O)CSc2nc3c([nH]c4ccccc43)c(=O)n2C)c1	CHOP inhibitor 79
CSc1ccccc1NC(=O)Cn1nc([N+](=O)[O-])cc1C	none
Cc1ccc(S(=O)(=O)N(C)C)cc1NC(=O)c1ccncc1	none
CC(=O)NC(c1ccc(C)cc1)c1cc([N+](=O)[O-])c2cccnc2c1O (centres undefined)	none
CCC(=O)n1nc(-c2ccccc2)nc1N	none
O=[N+]([O-])c1cc(S(=O)(=O)NC2=NCCCCC2)ccc1NCC1CCCCC1	none
O=C(CCCCCn1c(=S)[nH]c2cc3c(cc2c1=O)OCO3)N1CCN(C(=O)c2ccco2)CC1	WT yeast gro inh 69.4
COC(=O)c1ccccc1S(=O)(=O)N1Cc2cc([N+](=O)[O-])ccc2Oc2ccccc21	Lmaj promast 86
COc1ccccc1N1CCN(C(=O)NC23CC4CC(CC(C4)C2)C3)CC1	none
O=C1NC2(CCSC2)C(=O)N1CC(=O)N(Cc1ccccc1)C1CCS(=O)(=O)C1 (centres undefined)	none (no result: WT yeast gro inh, Lmaj promast, RAM network inh)
COc1ccc(C(CCNCc2ccccc2)c2ccc(F)cc2)cc1 (centres undefined)	WT yeast gro inh 60, Lmaj promast 99
O=C(CCCCCn1c(=S)[nH]c2cc3c(cc2c1=O)OCO3)N1CCN(C2CCCCC2)CC1	CHOP inhibitor 83.3
Cc1ccc(CN2CCN(CC3CC4C=CC3C4)CC2)cc1 (centres undefined)	Lmaj promast 96
CNc1cc(CSC)nc(SCc2ccc(Cl)cc2Cl)n1	CHOP inhibitor 77, WT yeast gro inh 85
CCn1c2ccccc2c2cc(NC(=O)COc3ccccc3OC)ccc21	RAM network inh 9.6
CC[N+]1(CC)CC2=Cc3c(ccc4ccccc34)C(C)C2C1 (centres undefined)	none (no result: WT yeast gro inh, Lmaj promast, RAM network inh)
O=C(N/N=C/c1cc2c(cc1Br)OCO2)c1cccnc1	none
COc1ccc(S(=O)(=O)Oc2ccc3ccccc3c2)cc1	WT yeast gro inh 60
N#Cc1ccccc1NC(=O)Nc1ccccc1	none
Cn1nc(C(F)(F)F)c(/C=N/OCc2c(Cl)cccc2Cl)c1Cl	none
COC(=O)c1c(NC(=O)c2ccc(Br)s2)sc2c1CCC2	none
COc1ccc(-c2nn(-c3ccccc3)cc2/C=N/NC(=O)c2cccc(S(=O)(=O)Nc3ccccc3OC)c2)cc1	Lmaj promast 52
CN(Cc1ccccc1)S(=O)(=O)c1ccc(N2CCOCC2)nc1	none (no result: WT yeast gro inh, Lmaj promast, RAM network inh)
COC(=O)Cn1c(=NC(=O)CN2C(=O)CCC2=O)sc2cc(S(N)(=O)=O)ccc21	none
O=C(Nc1cccs1)OCCN1CCN(Cc2ccccc2)CCC1=O	none
CC(COc1ccccc1)N1CCC(CO)(Cc2ccccc2)CC1 (centres undefined)	Lmaj promast 60.3
CS(=O)(=O)c1ccc2nc(NC(=O)Nc3ccc(Cl)c(Cl)c3)sc2c1	none
CC(=O)c1c(C)[nH]c(C(=O)OCc2ccccc2)c1C	none
Cc1ccc(OCC(=O)Nc2ccc3c(c2)OCO3)c([N+](=O)[O-])n1	Lmaj promast 55
O=C1CN(C(=O)c2ccc(Br)o2)C(c2ccccc2)c2cc(Br)ccc2N1 (centres undefined)	Lmaj promast 69
COc1ccc(O)c(N)c1	Lmaj promast 98
COc1ccc(-n2cc(CNCCCn3ccnc3)c(-c3ccccc3Cl)n2)cc1	Lmaj promast 100.5
c1ccc(-c2noc(-c3ccc4ccccc4c3)n2)nc1	CHOP inhibitor 93
Cc1cc(NC(=O)CCC(=O)N(CCC(C)C)CC(=O)NCC2CCCO2)no1 (centres undefined)	none
C/C(=N\NC(=O)c1ccc(N/N=C(\C)c2ccc(O)cc2)cc1)c1ccc(O)cc1	none (no result: WT yeast gro inh, Lmaj promast, RAM network inh)
C(=N\Nc1nc2ccccc2[nH]1)/c1ccc2c(c1)OCCO2	none (no result: WT yeast gro inh, Lmaj promast, RAM network inh)
Cc1ccc(S(=O)(=O)CC(c2ccccc2)N2CCCCC2)cc1 (centres undefined)	none
COCCn1c(-c2ccccc2)nc2ccccc21	none
CCOC(=O)COc1cc([N+](=O)[O-])cc2cccnc12	none
CS(=O)(=O)c1ccc2nc(NC(=O)Cc3ccccc3)sc2c1	none
Cc1cc(Oc2ccc3ccccc3c2)nc(SCC(=O)c2ccccc2)n1	Lmaj promast 93, RAM network inh 11
CC(Oc1ccc(Cl)cc1Cl)C(=O)Nc1ccc2oc(-c3ccncc3)nc2c1 (centres undefined)	CHOP inhibitor 73.8
COc1ccc(C(=O)ON=C2C=C(C)C(=O)C(C)=C2)cc1	Lmaj promast 100
CCOC(=O)c1c(CSc2nc(C)cc(C)c2C#N)n(C)c2cc(Br)c(OC(C)=O)cc12	Lmaj promast 96.0
O=C(C1COc2ccccc2O1)N1CCN(Cc2ccc3c(c2)OCO3)CC1 (centres undefined)	Lmaj promast 89
CC(=O)N1CCC(=NNc2ccc(S(=O)(=O)N3CCOCC3)cc2[N+](=O)[O-])CC1	none
CC(=O)c1ccc(NC(=O)C2CC(=O)N(C(C)C)C2)cc1 (centres undefined)	none
COc1ccc(-c2cc(-c3ccccc3)c(C#N)c(S(C)(=O)=O)n2)cc1	Lmaj promast 97.6
CC1=NN(c2ccccc2)C(=O)C1=C(C)C	none
Cc1ccc(C(=O)Nc2ccccc2C(=O)N2CCCC2)cc1[N+](=O)[O-]	Lmaj promast 58
O=C1Nc2ccc(Br)cc2C12NNc1ccccc1O2 (centres undefined)	CHOP inhibitor 105, WT yeast gro inh 88, Lmaj promast 73
C=CCc1cccc(C2Nc3ccccc3C(=O)N2O)c1O (centres undefined)	none
CC(=O)c1ccc(NC(=O)C(C)OC(=O)c2ccc(NS(=O)(=O)c3ccc(F)c(F)c3)cc2)cc1 (centres undefined)	RAM network inh 9.2
Cc1cc(C)c2[nH]c(=O)c(CN(Cc3cccs3)C(=S)NCC3CCCO3)cc2c1 (centres undefined)	Lmaj promast 53
COc1ccc2c(c1)c1nc3ccccc3nc1n2CCn1c(=O)oc2ccccc21	CHOP inhibitor 95
CCOc1ccc(/C=N/OCC(=O)Nc2ccc3c(c2)OCO3)cc1	none
Cc1ccc(NC(=O)CN(C)C(=O)c2ccc(C(F)(F)F)cc2)cc1	none
Clc1cccc(-c2cc3nc4c(c(N5CCNCC5)n3n2)CCCC4)c1	Lmaj promast 100.5
CCn1nc(C)c(CN2CCCC(C(=O)c3cccc(OC(C)C)c3)C2)c1C (centres undefined)	Lmaj promast 86
CC(=O)c1cccc(NC(=O)C(OC(=O)c2cccc(S(=O)(=O)N(C)c3ccccc3)c2)c2ccccc2)c1 (centres undefined)	Lmaj promast 96
Cc1ccc(CN2CCN(/N=C/C=C/c3ccccc3[N+](=O)[O-])CC2)cc1	none
CC(=O)Nc1ccc(Oc2ccccc2)cc1	none (no result: WT yeast gro inh, Lmaj promast, RAM network inh)
NNc1nc2c(-c3ccc(Cl)cc3)nnn2c2ccccc12	CHOP inhibitor 91, Lmaj promast 86
COc1ccc(-c2[nH]ncc2CN2CCC(C(=O)c3ccc(F)cc3)CC2)cc1	none (no result: WT yeast gro inh, Lmaj promast, RAM network inh)
O=C(COc1ccccc1)N(Cc1ccco1)c1ccc(O)cc1	none
O=C1CCN(C(=O)CSc2ccc(Cl)cc2)N1	none
